According to PubChem BioAssay (NCATS):
Results filed as inconclusive are left out. Active and inactive are the calls of the source. Unless noted, calls follow the shape of the full dose curve.

Experiments:
[1] = biological target: Lysosomal acid glucosylceramidase (Homo sapiens) (UniProt P04062); experiment: Glucocerebrosidase-p2 (AID 348; in the data active = potency below about 10 µM; also: potency is read from the fitted curve at half-maximal effect); details: purified GBA, blue fluorogenic substrate, 40 min
Chain of Lysosomal acid glucosylceramidase (Homo sapiens) (P04062 whole entry, looked up): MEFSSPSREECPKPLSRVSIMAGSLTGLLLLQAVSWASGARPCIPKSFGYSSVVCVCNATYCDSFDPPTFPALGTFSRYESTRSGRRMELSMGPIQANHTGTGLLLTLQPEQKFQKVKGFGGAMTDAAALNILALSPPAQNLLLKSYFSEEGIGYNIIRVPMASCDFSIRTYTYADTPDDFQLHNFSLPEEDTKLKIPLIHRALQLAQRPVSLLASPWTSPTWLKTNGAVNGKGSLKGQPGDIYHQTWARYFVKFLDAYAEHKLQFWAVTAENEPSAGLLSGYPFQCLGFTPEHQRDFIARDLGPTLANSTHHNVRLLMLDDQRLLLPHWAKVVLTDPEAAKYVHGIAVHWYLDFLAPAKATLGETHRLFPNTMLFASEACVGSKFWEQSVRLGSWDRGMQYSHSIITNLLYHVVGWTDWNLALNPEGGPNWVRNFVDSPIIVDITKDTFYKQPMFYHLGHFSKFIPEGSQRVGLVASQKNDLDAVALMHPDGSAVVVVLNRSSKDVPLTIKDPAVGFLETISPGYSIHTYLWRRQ
Method in brief: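 Normal human glucocerebrosidase (0.2 nM) with blue fluorogenic substrate (80 uM final) in citrate/phosphate pH 5.9 with 10mM sodium taurocholate, 0.01% tween-20; 40 min RT, NaOH/glycine stop; fluorescence Ex 365/Em 440; AC50 from a titration from 0.6 nM upwards.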

[2] = AP1 Signaling Pathway (AID 357; active = well fitted curve in either direction with a large enough effect, not every such curve was filed as active; also: % is scaled to controls: 0 for no effect and ±100 for the full control effect); details: ME-180 AP-1-bla reporter, EGF-induced, beta-lactamase ratio, 5 h; at 7.69 µM (top of the series) unless noted
Method in brief: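 ME-180 cells with beta-lactamase reporter under AP-1 response element, stimulated with EC50 EGF; compounds tested in titration series, 5 h at 37 °C. CCF4 substrate added 2.5 h at room temperature; 460/530 nm emission ratio gave %activity and AC50.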

[3] = biological target: Cytochrome P450 1A2 (Homo sapiens) (UniProt P05177); experiment: p450-cyp1a2 (AID 410); details: recombinant CYP1A2, luciferin-ME demethylation, luminescence; series mostly up to 57 µM; also: potency is read from the fitted curve at half-maximal effect;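 as to activity change, negative = inhibition: -100% = full effect of reference inhibitor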
Chain of Cytochrome P450 1A2 (Homo sapiens) (P05177 whole entry, looked up): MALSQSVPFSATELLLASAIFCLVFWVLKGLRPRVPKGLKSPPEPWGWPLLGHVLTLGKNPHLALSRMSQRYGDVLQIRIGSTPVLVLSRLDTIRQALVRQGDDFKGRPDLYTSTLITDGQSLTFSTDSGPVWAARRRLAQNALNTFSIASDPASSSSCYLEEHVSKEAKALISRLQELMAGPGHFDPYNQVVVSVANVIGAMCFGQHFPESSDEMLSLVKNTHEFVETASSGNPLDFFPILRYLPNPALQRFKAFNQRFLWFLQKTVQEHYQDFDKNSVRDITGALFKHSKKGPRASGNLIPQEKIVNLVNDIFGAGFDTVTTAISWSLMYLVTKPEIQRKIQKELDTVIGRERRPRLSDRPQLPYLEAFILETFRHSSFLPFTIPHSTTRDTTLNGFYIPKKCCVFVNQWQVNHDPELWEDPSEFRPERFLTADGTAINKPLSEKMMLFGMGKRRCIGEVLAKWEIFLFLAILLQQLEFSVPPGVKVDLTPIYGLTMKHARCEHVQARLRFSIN
Method in brief: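 20nM CYP1A2, 100uM Luciferin-ME (=Km), 100mM KPO4; cpd 10 min RT; +NADPH regen, 60 min RT; stop/detect 20 min; luminescence. Normalized to furafylline 57 uM = full inhibition.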

[4] = Stat Signaling Pathway (AID 446; active = well fitted curve in either direction with a large enough effect, not every such curve was filed as active;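 also: ME-180 cervical cancer cells given 40 pM IL-6 alongside compound; SIE-controlled beta-lactamase reporter measured as 460/530 nm FRET emission ratio; % is scaled to controls: 0 for no effect and ±100 for the full control effect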); details: ME-180 (cervical carcinoma) SIE beta-lactamase reporter, IL-6 stimulated, 5 h; at 7.69 µM (top of the series) unless noted
Method in brief: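 Emission at 460 and 530 nm (excitation 405 nm) reports SIE-controlled beta-lactamase in ME-180 cells. Cells received compound with 40 pM IL-6 for 5 hrs at 37 C; data scaled between 300 pM IL-6 and 125 nM JAK-inhibitor controls.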

[5] = biological target: Glucocorticoid receptor (Homo sapiens) (UniProt P04150); experiment: GR-EFC Redistribution (AID 451); details: CHO-K1 GR-EFC translocation, beta-gal luminescence, 2 h; also: potency is read from the fitted curve at half-maximal effect
Chain of Glucocorticoid receptor (Homo sapiens) (P04150 whole entry, looked up, the tested form may be a part): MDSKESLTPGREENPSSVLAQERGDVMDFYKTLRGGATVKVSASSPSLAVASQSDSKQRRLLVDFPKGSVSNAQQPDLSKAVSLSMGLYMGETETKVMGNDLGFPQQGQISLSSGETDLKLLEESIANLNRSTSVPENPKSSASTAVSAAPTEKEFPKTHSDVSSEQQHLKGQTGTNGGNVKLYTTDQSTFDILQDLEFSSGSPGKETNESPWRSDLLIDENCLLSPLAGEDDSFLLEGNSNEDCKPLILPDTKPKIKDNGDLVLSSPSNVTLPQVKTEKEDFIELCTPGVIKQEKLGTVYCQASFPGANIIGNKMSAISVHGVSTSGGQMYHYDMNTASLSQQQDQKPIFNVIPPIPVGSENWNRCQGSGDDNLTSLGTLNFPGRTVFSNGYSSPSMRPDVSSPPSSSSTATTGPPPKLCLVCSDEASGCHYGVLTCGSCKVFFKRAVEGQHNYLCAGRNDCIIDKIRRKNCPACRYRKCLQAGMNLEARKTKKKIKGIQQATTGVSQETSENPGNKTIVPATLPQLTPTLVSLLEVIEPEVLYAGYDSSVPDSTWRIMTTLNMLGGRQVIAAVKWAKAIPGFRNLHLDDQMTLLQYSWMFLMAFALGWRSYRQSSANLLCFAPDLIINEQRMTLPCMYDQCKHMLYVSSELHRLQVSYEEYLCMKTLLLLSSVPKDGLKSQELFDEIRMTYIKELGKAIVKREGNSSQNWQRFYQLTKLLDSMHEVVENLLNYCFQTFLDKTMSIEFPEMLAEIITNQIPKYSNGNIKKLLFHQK
Method in brief: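 Translocation of GR-ED fusion to nuclear EA restores b-gal, read by luminescence after 1 h room-temperature detection. Engineered CHO-K1 biosensor cells, 1,000/well, exposed 2 h at 37 C to titrations up to 46 uM final.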

[6] = biological target: Mitogen-activated protein kinase 10 (Mus musculus) (UniProt Q61831); experiment: JNK3 AlphaScreen Assay (AID 530; active = well fitted curve in either direction with a large enough effect, not every such curve was filed as active;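 also: kinase came from lysate of stimulated human HepG2 cells; signal reports phosphorylation of biotinylated GST-cJun 1-79 at Ser73 with 10 µM ATP; % is scaled to controls: 0 for no effect and ±100 for the full control effect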); details: JNK3 lysate, c-Jun phosphorylation; series mostly up to 57.1 µM
Method in brief: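 Kinase buffer: 20 mM Tris-HCl pH 7.6, 10 mM MgCl2, 1 mM DTT, 0.1 mM Na3VO4, 0.01% Tween-20; ATP 10 uM. Substrate biotin-GST-cJun(1-79), enzyme from activated HepG2 lysates. Detection by Ser73 phospho-antibody AlphaScreen.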

[7] = biological target: 3',5'-cyclic-AMP phosphodiesterase 4B (Homo sapiens) (UniProt Q07343); experiment: qHTS Assay for Inhibitors of PDE-IV (AID 607; active = well fitted activation curve with a large enough effect in the main read-out, with a control signal flat, not every such curve was filed as active; also: % of control where 0% means no effect); details: HEK293 ACTOne CNG channel cells, membrane potential fluorescence; series mostly up to 22.9 µM
Chain of 3',5'-cyclic-AMP phosphodiesterase 4B (Homo sapiens) (Q07343 whole entry, looked up): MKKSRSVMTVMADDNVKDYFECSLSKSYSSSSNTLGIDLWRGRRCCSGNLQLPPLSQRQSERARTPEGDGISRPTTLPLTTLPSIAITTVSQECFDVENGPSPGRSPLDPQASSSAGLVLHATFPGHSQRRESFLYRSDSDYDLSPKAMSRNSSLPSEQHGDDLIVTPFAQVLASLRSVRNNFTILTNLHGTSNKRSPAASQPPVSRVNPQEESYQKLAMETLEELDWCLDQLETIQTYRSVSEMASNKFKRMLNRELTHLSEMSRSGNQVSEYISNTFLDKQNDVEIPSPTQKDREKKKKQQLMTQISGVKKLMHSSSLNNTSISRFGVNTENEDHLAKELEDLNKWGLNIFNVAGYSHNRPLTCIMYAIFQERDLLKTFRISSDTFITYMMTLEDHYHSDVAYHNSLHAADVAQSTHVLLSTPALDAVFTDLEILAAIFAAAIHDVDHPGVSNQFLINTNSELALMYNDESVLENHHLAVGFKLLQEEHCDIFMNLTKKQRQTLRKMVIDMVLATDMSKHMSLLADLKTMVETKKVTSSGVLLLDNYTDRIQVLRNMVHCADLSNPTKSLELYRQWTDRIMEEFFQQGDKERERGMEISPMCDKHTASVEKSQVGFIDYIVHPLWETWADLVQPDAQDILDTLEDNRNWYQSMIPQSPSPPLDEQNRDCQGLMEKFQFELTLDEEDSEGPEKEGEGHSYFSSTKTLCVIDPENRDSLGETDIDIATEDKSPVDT
Method in brief: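 The readout is membrane depolarisation from a cAMP-sensing CNG channel, detected with a potential dye at ex 535/em 590. Cells were HEK293-derived (endogenous PDE-IV) at 1000 cells/well, titrated up to 22.9 uM final.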

[8] = qHTS Assay for Lipid Storage Modulators (AID 1519); details: Drosophila S3 cells, BODIPY lipid droplet/cell ratio, laser cytometry, cells loaded with oleic acid; for activity change, negative = inhibition: at 57.5 µM (top of the series)
Method in brief: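 Cells seeded at 5,000 per well were treated with compounds over a concentration series and loaded with oleic acid (400 uM, as added). Lipid droplet fluorescence (488 nm excitation, 500-530 nm channel) was read by laser-scanning cytometry and normalized to 20 uM Triacsin C.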

[9] = Primary qHTS for small molecule stabilizers of the endoplasmic reticulum resident proteome: Secreted ER Calcium Modulated Protein (SERCaMP) assay (AID 1508630; active = well fitted curve in the direction sought with a large enough effect; an effect the other way counts as inactive or inconclusive; also: % is scaled to controls: 0 for no effect and ±100 for the full control effect); details: SH-SY5Y GLuc-SERCaMP (Gaussia luciferase released on ER calcium loss) secretion, thapsigargin, luminescence; series mostly up to 38.4 µM
Method in brief: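 The SH-SY5Y reporter protocol was run at 3 concentrations up to 38.3 uM (primary) or 11 concentrations (follow-up): 16 h compound, 100 nM thapsigargin for 4 h, then extracellular luciferase luminescence.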

[10] = biological target: Glucocorticoid receptor (Homo sapiens) (UniProt P04150); experiment: GR-GFP Redistribution (AID 450;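 active = compounds whose dose series gives a full or clear partial fitted curve of increased nuclear translocation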; also: potency is read from the fitted curve at half-maximal effect); details: U2OS GR-GFP nuclear translocation, laser cytometry, 2 h
[11] = biological target: Cytochrome P450 3A4 (Homo sapiens) (UniProt P08684); experiment: qHTS Assay for Activators of Cytochrome P450 3A4 (AID 885; active = well fitted curve in the direction sought with a large enough effect; an effect the other way counts as inactive or inconclusive; also: nearly all actives have a fitted effect of over 65% in size); details: recombinant CYP3A4, Luciferin-PPXE luminescence, 60 min; series mostly up to 57.1 µM
Chain of Cytochrome P450 3A4 (Homo sapiens) (P08684 whole entry, looked up): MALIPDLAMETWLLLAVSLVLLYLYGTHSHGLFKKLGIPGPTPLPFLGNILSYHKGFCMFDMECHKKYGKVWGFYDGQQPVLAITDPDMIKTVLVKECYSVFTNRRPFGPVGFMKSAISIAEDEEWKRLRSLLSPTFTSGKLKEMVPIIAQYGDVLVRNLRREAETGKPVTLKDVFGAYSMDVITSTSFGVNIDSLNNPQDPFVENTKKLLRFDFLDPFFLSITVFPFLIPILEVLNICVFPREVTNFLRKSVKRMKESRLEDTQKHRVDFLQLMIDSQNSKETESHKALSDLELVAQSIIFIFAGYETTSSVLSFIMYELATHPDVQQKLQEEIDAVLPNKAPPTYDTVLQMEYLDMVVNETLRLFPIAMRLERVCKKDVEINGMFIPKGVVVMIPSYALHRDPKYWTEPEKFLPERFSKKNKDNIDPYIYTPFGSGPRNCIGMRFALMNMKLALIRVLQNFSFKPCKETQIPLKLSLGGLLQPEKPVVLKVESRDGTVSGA
Method in brief: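 Activators are scored by enhanced luminescence from CYP3A4 conversion of luciferin-PPXE (25uM, equal to KM) to luciferin, after 60 min at RT with an NADPH-regenerating system.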

[12] = Confirmation and Secondary Assay for Modulators of Hemoglobin Beta Chain Splicing at IVS2 654 locus (AID 910; active = well fitted curve in the direction sought with a large enough effect; an effect the other way counts as inactive or inconclusive;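 also: HeLa cells stably carrying EGFP split by mutant beta-globin IVS2-654 intron; per-well total GFP intensity by laser scanning cytometry after 2-day treatment; % of control where 0% means no effect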); details: HeLa EGFP-654 splicing reporter, GFP fluorescence, 48 h; series mostly up to 38.3 µM
Method in brief: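 Readout: per-well total peak green fluorescence (488 nm ex, 500–520 nm em) from objects 5–250 µm, reflecting correct splicing of an EGFP-654 reporter. Compounds were applied for 2 days at 37 °C to overnight-plated HeLa EGFP-654 cells; controls were DMSO and 500 nM IVS2-654 PNA.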

[13] = Confirmation and Secondary Assay for Modulators of Hemoglobin Beta Chain Splicing at IVS2 705 locus (AID 930; active = well fitted curve in the direction sought with a large enough effect; an effect the other way counts as inactive or inconclusive;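 also: HeLa cells stably expressing the EGFP-705 splicing reporter; % of control where 0% means no effect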); details: HeLa EGFP-705 splicing reporter, GFP fluorescence, 48 h; series mostly up to 38.3 µM
Method in brief: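 HeLa cells stably carrying EGFP interrupted by mutant beta-globin IVS2-705 intron (CMV-driven) were seeded at 500 cells/well, treated next day with compound for 2 days at 37C; corrected splicing restores EGFP, read as total peak GFP intensity per well.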

[14] = biological target: Ubiquitin carboxyl-terminal hydrolase 1 (Homo sapiens) (UniProt O94782); experiment: Inhibitors of USP1/UAF1: Pilot qHTS (AID 504865; active = well fitted curve in the direction sought with a large enough effect; an effect the other way counts as inactive or inconclusive;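 also: rhodamine fluorescence freed from ubiquitin-rhodamine substrate followed over time; top concentration of the series differs between compounds; % is scaled to controls: 0 for no effect and ±100 for the full control effect; nearly all actives have a fitted effect of over 35% in size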); details: purified USP1/UAF1, Ub-rhodamine cleavage fluorescence; series mostly up to 54.9 µM
Chain of Ubiquitin carboxyl-terminal hydrolase 1 (Homo sapiens) (O94782 whole entry, looked up): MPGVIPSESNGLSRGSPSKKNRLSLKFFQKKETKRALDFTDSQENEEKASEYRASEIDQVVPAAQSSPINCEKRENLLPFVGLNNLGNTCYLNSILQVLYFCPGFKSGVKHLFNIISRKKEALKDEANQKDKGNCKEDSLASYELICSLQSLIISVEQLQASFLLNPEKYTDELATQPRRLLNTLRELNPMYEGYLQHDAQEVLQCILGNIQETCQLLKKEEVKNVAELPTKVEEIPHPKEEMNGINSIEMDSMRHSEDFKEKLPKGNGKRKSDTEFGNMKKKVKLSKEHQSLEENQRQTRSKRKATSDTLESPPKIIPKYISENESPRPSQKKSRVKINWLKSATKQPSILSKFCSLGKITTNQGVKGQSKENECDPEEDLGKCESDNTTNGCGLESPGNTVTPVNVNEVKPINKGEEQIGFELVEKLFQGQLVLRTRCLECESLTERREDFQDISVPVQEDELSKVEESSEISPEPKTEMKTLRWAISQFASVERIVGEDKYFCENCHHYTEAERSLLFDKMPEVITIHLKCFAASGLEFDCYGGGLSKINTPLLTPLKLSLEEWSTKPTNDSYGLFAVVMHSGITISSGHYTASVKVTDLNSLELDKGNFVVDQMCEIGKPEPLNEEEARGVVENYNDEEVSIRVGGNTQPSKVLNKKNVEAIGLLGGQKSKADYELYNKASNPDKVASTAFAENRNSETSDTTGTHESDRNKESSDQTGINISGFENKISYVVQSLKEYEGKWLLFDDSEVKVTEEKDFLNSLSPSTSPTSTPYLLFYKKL
Method in brief: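 1nM USP1/UAF1 + cpd, 15 min RT; start w/ Ub-Rho 150nM final; kinetic FL 480/540 nm, 6 reads q60 s. Buffer 50mM HEPES pH 7.8, 0.5mM EDTA, 1mM TCEP, 0.01% Tween-20, 0.1 mg/ml BSA.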

[15] = biological target: Cytochrome P450 3A4 (Homo sapiens) (UniProt P08684); experiment: qHTS Assay for Inhibitors and Substrates of Cytochrome P450 3A4 (AID 884; active = well fitted curve in the direction sought with a large enough effect; an effect the other way counts as inactive or inconclusive; also: % is scaled to controls: 0 for no effect and ±100 for the full control effect; nearly all actives have a fitted effect of over 50% in size); details: recombinant CYP3A4, Luciferin-PPXE luminescence; series mostly up to 57.1 µM
Method in brief: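 Luminescent readout of luciferin produced by CYP3A4 (20 nM) dealkylation of Luciferin-PPXE, 25 uM (its KM). NADPH-driven reaction ran 60 min at RT after 10 min compound preincubation; data scaled to 57 uM ketoconazole as 100% inhibition.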

[16] = biological target: Cytochrome P450 2C19 (Homo sapiens) (UniProt P33261); experiment: qHTS Assay for Inhibitors and Substrates of Cytochrome P450 2C19 (AID 899; active = well fitted curve in the direction sought with a large enough effect; an effect the other way counts as inactive or inconclusive; also: potency is read from the fitted curve at half-maximal effect; nearly all actives have a fitted effect of over 60% in size); details: recombinant CYP2C19, luciferin-H EGE luminescence; series mostly up to 57.1 µM
Chain of Cytochrome P450 2C19 (Homo sapiens) (P33261 whole entry, looked up): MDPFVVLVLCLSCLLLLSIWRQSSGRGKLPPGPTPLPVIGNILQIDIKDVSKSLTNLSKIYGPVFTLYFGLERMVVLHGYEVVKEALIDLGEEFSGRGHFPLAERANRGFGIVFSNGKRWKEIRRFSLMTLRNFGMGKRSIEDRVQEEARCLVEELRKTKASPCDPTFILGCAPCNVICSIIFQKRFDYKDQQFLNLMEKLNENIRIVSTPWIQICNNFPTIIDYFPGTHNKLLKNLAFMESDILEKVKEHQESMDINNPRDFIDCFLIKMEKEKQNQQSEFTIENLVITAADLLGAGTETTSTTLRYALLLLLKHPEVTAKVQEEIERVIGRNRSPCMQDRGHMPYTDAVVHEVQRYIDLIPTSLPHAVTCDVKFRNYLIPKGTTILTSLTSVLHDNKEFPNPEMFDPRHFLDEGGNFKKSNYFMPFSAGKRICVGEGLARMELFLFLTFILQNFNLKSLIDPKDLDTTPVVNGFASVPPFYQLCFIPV
Method in brief: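 5nM enzyme + 10uM Luciferin-H EGE (=KM), 50mM KPO4; cpd pin-transferred, 10 min 37C; NADPH regen, 60 min 37C; stopped w/ luciferin detection reagent, 20 min; luminescence. Normalized to 57uM ketoconazole (AC100).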

[17] = measured here: cell count channel max response
[18] = measured here: lipid channel max response

Structure (SMILES) | Potency [1] | activity change, negative = inhibition [2] | Potency [3] | activity, negative = inhibition [4] | Potency [5] | Potency [6] | Potency [7] | activity change, negative = inhibition [8] | max response [8, 17] | max response [8, 18] | outcome [9] | Potency [10] | Potency [11] | Potency [12] | outcome [13] | Potency [14] | Potency [15] | Potency [16]
N#Cc1ccc(CN2CCC3(CC2)CCN(C(=O)c2cc(C(F)(F)F)cc(C(F)(F)F)c2)CC3)cc1 | > 11.4 µM (inactive) | 7.04% (inactive) | inactive | 3.33% (inactive) | > 46 µM (inactive) | inactive | inactive | 1.9% (inactive) | 7.25% | 11% | inactive |  |  |  |  |  |  | 
COCC(=O)N1CCC2(CCN(Cc3ccccc3OC)CC2)CC1 | > 11.4 µM (inactive) | -3.62% (inactive) | inactive | -4.34% (inactive) | > 46 µM (inactive) | inactive | inactive | -2.32% (inactive) | -22.5% | -24% | inactive |  |  |  |  |  |  | 
CN(C)Cc1ccccc1-c1cncnc1NC1CC1 | > 11.4 µM (inactive) | -1.86% (inactive) | 15.8 µM (active) | 2.98% (inactive) | > 46 µM (inactive) | inactive | inactive | 6.51% (inactive) | 18.3% | 22.5% | inactive | > 46 µM (inactive) | inactive | inactive | inactive | inactive |  | 
CC(C)CN1CC2(CCN(C(=O)c3cccc(F)c3)CC2)C1 | > 11.4 µM (inactive) | 10.2% (inactive) | inactive | -19.8% (inactive) | > 46 µM (inactive) | inactive | inactive | 2.36% (inactive) | 11.5% | 16.2% | inactive |  |  |  |  |  |  | 
COc1ccccc1CN1CCC2(CC1)CCN(C(=O)c1ccco1)CC2 | > 11.4 µM (inactive) | -17.3% (inactive) | inactive | -4.26% (inactive) | > 46 µM (inactive) | inactive | inactive | 3.05% (inactive) | 1.79% | 7.5% | inactive |  |  |  |  |  |  | 
CN1CCCC2(CCN(S(=O)(=O)c3ccccc3)CC2)C1 | > 11.4 µM (inactive) | 17.6% (inactive) | 20 µM (active) | -3% (inactive) | > 46 µM (inactive) | inactive | inactive | 2.33% (inactive) | 19.8% | 25% | inactive |  |  |  |  |  |  | 
O=C(Oc1ccccc1)N1CCC2(CC1)CCN(c1ccncc1)CC2 | > 11.4 µM (inactive) | 9.96% (inactive) | inactive | 16.5% (inactive) | > 46 µM (inactive) | inactive | inactive | 1.8% (inactive) | -5.74% | -3.08% | inactive |  |  |  |  |  |  | 
CN(C)Cc1ccccc1-c1cncnc1NCc1cccs1 | > 11.4 µM (inactive) | 8.74% (inactive) | 25.1 µM (active) | -5.04% (inactive) | > 46 µM (inactive) | inactive | inactive | 5.02% (inactive) | 16.5% | 25.4% | inactive | > 46 µM (inactive) | inactive | inactive | inactive | inactive |  | 
O=C(Nc1cccc(F)c1)N1CC[C@@]2(CCCN(C(=O)c3cc(C(F)(F)F)cc(C(F)(F)F)c3)C2)C1 | > 11.4 µM (inactive) | -8.61% (inactive) | inactive | -4.49% (inactive) | > 46 µM (inactive) | inactive | inactive | 5.77% (inactive) | -3.02% | 6% | inactive |  |  |  |  |  |  | 
O=C(c1cccc(F)c1)N1CCC2(CCCN(Cc3ccccc3)C2)CC1 | > 11.4 µM (inactive) | 1.11% (inactive) | inactive | -5.98% (inactive) | > 46 µM (inactive) | inactive | inactive | -8.15% (inactive) | 20.2% | 12% | inactive |  |  |  |  |  |  | 
CN(C)c1ccc(-c2cncnc2NCc2ccccc2)cc1 | > 11.4 µM (inactive) | -0.796% (inactive) | 1 µM (active) | -2.24% (inactive) | > 46 µM (inactive) |  |  | 9.86% (inactive) | -3.1% | 16.1% | inactive | > 46 µM (inactive) |  | inactive | inactive |  | inactive | 0.398 µM (active)
O=C(c1csnn1)N1CCC2(CC1)CCN(C(c1ccccc1)c1ccccc1)CC2 | > 11.4 µM (inactive) | -5.85% (inactive) | inactive | 4.86% (inactive) | > 46 µM (inactive) | inactive | inactive | -2.09% (inactive) | 3.93% | 2.32% | inactive |  |  |  |  |  |  | 
COCC(=O)N1CCC2(CCCN(Cc3ccccc3)C2)CC1 | > 11.4 µM (inactive) | -19.3% (inactive) | inactive | 0.327% (inactive) | > 46 µM (inactive) | inactive | inactive | 2.23% (inactive) | 22.3% | 27.9% | inactive |  |  |  |  |  |  | 
CC(C)CN1CCC2(CC1)CCN(C(=O)c1cccn1C)CC2 | > 11.4 µM (inactive) | -13.5% (inactive) | inactive | -4.86% (inactive) | > 46 µM (inactive) | inactive | inactive | 0.342% (inactive) | -5.62% | -4.46% | inactive |  |  |  |  |  |  | 
CC(C)CN1CCC2(CC1)CCN(S(=O)(=O)c1ccccc1)CC2 | > 11.4 µM (inactive) | -4.17% (inactive) | inactive | -1.58% (inactive) | > 46 µM (inactive) | inactive | inactive | 2.93% (inactive) | -0.0585% | 3.86% | inactive |  |  |  |  |  |  | 
